In assay [1] the target is Luciferin 4-monooxygenase (Photinus pyralis) (UniProt P08659). In words: qHTS assay to identify small molecule inhibitors of firefly luciferase (AID 1224835). Also: % is scaled to controls: 0 for no effect and ±100 for the full control effect; nearly all actives have a fitted effect of over 25% in size. The gist of the method: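 Inhibition of purified Photinus luciferase is measured by luminescence. Substrate levels (D-luciferin, ATP) sit at their KM values. Each compound is tested in a concentration series.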
Chain of Luciferin 4-monooxygenase (Photinus pyralis) (P08659 whole entry, looked up): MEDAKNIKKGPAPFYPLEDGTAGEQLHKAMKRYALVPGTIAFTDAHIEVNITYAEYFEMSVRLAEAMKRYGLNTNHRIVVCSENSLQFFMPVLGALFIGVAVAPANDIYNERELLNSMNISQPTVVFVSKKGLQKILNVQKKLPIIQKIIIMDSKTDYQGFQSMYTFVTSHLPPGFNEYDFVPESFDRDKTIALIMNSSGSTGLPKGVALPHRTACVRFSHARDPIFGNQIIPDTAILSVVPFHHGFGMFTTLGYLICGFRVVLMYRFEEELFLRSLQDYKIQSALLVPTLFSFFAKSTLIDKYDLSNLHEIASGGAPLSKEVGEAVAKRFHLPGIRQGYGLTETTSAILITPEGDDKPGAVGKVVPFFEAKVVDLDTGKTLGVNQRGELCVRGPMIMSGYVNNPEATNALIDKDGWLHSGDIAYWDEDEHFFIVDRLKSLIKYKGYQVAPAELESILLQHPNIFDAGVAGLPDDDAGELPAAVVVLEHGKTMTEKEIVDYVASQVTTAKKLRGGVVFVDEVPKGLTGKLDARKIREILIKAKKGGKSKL
The nature of assay [2]: qHTS assay to identify small molecule antagonists of the constitutive androstane receptor (CAR) signaling pathway - cell viability counter screen (AID 1224837). Also: nearly all actives have a fitted effect of over 45% in size. Also: potency is read from the fitted curve at half-maximal effect. The gist of the method: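 Viability was measured with CellTiter-Fluor in a HepG2 line carrying stably transfected hCAR and a CYP2B6-2.2kb construct. Cells were exposed for 23 hr at 37 C to 15 compound concentrations with 50 nM CITCO as agonist.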
(qHTS replaces the single test concentration by a dilution series.)

The target in assay [3] is Nuclear receptor subfamily 1 group I member 3 (Homo sapiens) (UniProt Q14994). The experiment in a line: qHTS assay to identify small molecule antagonists of the constitutive androstane receptor (CAR) signaling pathway (AID 1224838).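 Also: HepG2 cells stably expressing hCAR with CYP2B6 luciferase reporter stimulated by CITCO; nearly all actives have a fitted effect of over 40% in size.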 Also: potency is read from the fitted curve at half-maximal effect. The gist of the method: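 Antagonist mode used CITCO at a final 50 nM to activate CAR in human hepatoma HepG2 cells carrying stable hCAR and a 2.2 kb CYP2B6 promoter-luciferase construct. Compounds were tested at 15 concentrations over 24 h, with luminescence as the end point.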
Chain of Nuclear receptor subfamily 1 group I member 3 (Homo sapiens) (Q14994 whole entry, looked up): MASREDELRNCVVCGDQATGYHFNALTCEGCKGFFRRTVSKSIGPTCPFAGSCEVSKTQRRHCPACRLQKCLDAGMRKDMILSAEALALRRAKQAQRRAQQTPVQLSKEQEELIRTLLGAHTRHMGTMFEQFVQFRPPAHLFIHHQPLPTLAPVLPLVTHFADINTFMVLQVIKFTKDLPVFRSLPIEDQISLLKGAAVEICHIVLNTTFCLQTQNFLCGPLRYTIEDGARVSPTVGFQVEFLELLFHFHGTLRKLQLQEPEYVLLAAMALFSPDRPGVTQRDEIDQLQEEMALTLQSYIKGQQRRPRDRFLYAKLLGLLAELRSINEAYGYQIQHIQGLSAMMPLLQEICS

The target is the same in assay [4]. In words: qHTS assay to identify small molecule agonists of the constitutive androstane receptor (CAR) signaling pathway (AID 1224839). Also: % is scaled to controls: 0 for no effect and ±100 for the full control effect; nearly all actives have a fitted effect of over 15% in size. The gist of the method:
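Using human hepatoma HepG2 cells engineered with hCAR and a CYP2B6-2.2kb reporter, 15-concentration compound series were incubated 24 h alongside PK11195 at 0.75 uM final, with luminescence quantified afterwards.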

A short description of assay [5]: qHTS assay to identify small molecule antagonists of the estrogen related receptor signaling pathway with the pleiotropic PPARgamma coactivator (PGC) from Tox21 10K library - cell viability counter screen (AID 1224840; active = well fitted cell-killing curve with a large enough effect in the repeat runs, not every such curve was filed as active; also: nearly all actives have a fitted effect of over 40% in size; also: potency is read from the fitted curve at half-maximal effect). The gist of the method: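 Multiplexed viability counter screen in the PGC/ERR cell line: cells treated with DMSO-dissolved compounds for 17.5 hours at 37 C, then viability measured as CellTiter-Fluor fluorescence.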

The target in assay [6] is Thyrotropin receptor (Homo sapiens) (UniProt P16473). The experiment in a line: qHTS assay to identify small molecule agonists of the thyroid stimulating hormone receptor (TSHR) signaling pathway (AID 1224843; calls by dose curve; also: % is scaled to controls: 0 for no effect and ±100 for the full control effect; nearly all actives have a fitted effect of over 45% in size). The gist of the method: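 Agonist activity read as cAMP rise via d2/cryptate HTRF competition, 1 h room-temperature detection, in HEK293 cells expressing TSHR. Fifteen-point titrations, each run in triplicate, with a 30 min room-temperature incubation beforehand.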
Chain of Thyrotropin receptor (Homo sapiens) (P16473 whole entry, looked up): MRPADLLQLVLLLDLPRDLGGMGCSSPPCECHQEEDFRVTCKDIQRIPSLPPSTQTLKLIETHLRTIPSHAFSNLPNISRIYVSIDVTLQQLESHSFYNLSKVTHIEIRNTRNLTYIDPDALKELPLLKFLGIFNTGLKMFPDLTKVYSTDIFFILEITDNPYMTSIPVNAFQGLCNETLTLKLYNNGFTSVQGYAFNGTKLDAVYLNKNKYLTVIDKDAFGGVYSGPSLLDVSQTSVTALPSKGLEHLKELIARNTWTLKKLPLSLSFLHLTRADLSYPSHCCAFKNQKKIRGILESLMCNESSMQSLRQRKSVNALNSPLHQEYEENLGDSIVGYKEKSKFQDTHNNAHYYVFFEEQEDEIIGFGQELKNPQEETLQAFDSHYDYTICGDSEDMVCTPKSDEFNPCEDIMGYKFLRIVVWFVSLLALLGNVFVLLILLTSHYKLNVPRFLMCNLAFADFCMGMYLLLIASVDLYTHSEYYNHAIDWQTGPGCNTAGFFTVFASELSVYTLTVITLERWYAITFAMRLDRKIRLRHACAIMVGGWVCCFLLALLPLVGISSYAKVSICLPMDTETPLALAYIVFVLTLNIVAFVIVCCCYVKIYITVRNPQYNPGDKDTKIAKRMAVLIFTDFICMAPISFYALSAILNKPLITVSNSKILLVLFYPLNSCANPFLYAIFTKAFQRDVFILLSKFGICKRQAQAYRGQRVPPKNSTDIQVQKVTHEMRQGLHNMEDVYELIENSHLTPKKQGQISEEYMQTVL

Assay [7] is described as follows: qHTS assay to identify small molecule agonists of the hypoxia (HIF-1) signaling pathway - cell viability counter screen (AID 1224844; calls by dose curve; also: % is scaled to controls: 0 for no effect and ±100 for the full control effect; nearly all actives have a fitted effect of over 50% in size). The gist of the method:
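Cytotoxicity was measured in parallel with the HRE-driven beta-lactamase readout: after 17 hrs of compound exposure at 37C, HRE-bla ME-180 cells received CellTiter-Glo and luminescence was recorded 30 min later.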

Assay [8] can be described thus: qHTS assay to identify small molecule agonists of the hypoxia (HIF-1) signaling pathway (AID 1224846; active = well fitted activation curve with a large enough effect in the signal ratio in the repeat runs, not every such curve was filed as active; the % refers to the signal ratio; also: % is scaled to controls: 0 for no effect and ±100 for the full control effect). The gist of the method:
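Compounds from the Tox21 10K library, dissolved in DMSO, are tested for induction of a hypoxia response element–controlled beta-lactamase reporter in ME-180 cells. Exposure lasts 17 hrs at 37C after a 5 hr settling period, followed by CCF4-AM FRET substrate.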

Assay [9] in a line: qHTS assay to identify small molecule agonists of H2AX - cell viability counter screen (AID 1224847; calls by dose curve;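 also: wild-type CHO-K1 cells; top concentration of the series differs between compounds; % is scaled to controls: 0 for no effect and ±100 for the full control effect; nearly all actives have a fitted effect of over 30% in size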). The gist of the method:
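After overnight plating of 1000 CHO-K1 cells per well, a 15-concentration compound series was applied for 3 hr at 37C. Luminescence from CellTiter-Glo, read following 30 min at room temperature, reflected cell viability.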

A short description of assay [10]: qHTS RealTime-Glo MT Cell Viability Assay in HepG2 cells - 24 hour (AID 1224867). Also: % is scaled to controls: 0 for no effect and ±100 for the full control effect; nearly all actives have a fitted effect of over 50% in size. The gist of the method:
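HepG2 cells (600/well) were dispensed with RealTime-Glo reagents, incubated 5 h at 37 °C, then treated with compounds in DMSO for up to 40 h. Nonlytic NanoLuc luminescence reflecting viable cells was read at each stated time point.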

Assay [11] in a line: qHTS RealTime-Glo MT Cell Viability Assay in HEK293 cells - 32 hour (AID 1224868). Also: nearly all actives have a fitted effect of over 50% in size. Also: potency is read from the fitted curve at half-maximal effect. The gist of the method: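 HEK293 cells seeded with NanoLuc/prosubstrate reagent, rested 5 h at 37 C, then dosed and kept at 37 C up to 40 h. Nonlytic real-time luminescence from viable cells read at 0, 8, 16, 24, 32 and 40 h.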
The nature of assay [12]: A CellTox Green Cytotoxicity Assay to monitor cytotoxicity in HEK293 cells - 0 hour (AID 1224869). Also: % is scaled to controls: 0 for no effect and ±100 for the full control effect; nearly all actives have a fitted effect of over 50% in size. The gist of the method: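 Cells (HEK293, 600/well) and dye reagent are dispensed together. After 5 h at 37 C, 23 nL compound is pinned in. Plates stay at 37 C for 40 h with fluorescence read at 0h, 8h, 16h, 24h, 32h and 40h.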
A short description of assay [13]: qHTS RealTime-Glo MT Cell Viability Assay in HepG2 cells - 40 hour (AID 1224870). The gist of the method:
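Real-time viability: cells seeded at 600 per well together with NanoLuc and cell-permeant prosubstrate, compounds added after 5 h incubation. Luminescence tracked at 0, 8, 16, 24, 32 and 40 h of exposure.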

Assay [14] is described as follows: qHTS assay to identify small molecule agonists of the constitutive androstane receptor (CAR) signaling pathway - cell viability counter screen (AID 1224836). Also: % is scaled to controls: 0 for no effect and ±100 for the full control effect; nearly all actives have a fitted effect of over 45% in size. The gist of the method:
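Multiplexed viability check: HepG2-CYP2B6-hCAR cells, 15-point compound dosing, 0.75 uM PK11195 final, 23 h at 37 C, CellTiter-Fluor fluorescence.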

Assay [15] can be described thus: qHTS assay to identify small molecule agonists of the estrogen related receptor signaling pathway with the pleiotropic PPARgamma coactivator (PGC) from Tox21 10K library (AID 1224842). Also: % is scaled to controls: 0 for no effect and ±100 for the full control effect; nearly all actives have a fitted effect of over 15% in size. The gist of the method: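 Luminescence from One-Glo (30 min, room temperature) measured after PGC/ERR cells had 18 h at 37 C with pinned compound (23 nL in DMSO). Cells had been seeded at 2,000 per well and pre-incubated 6 h.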

The nature of assay [16]: qHTS assay to identify small molecule agonists of H2AX (AID 1224845; active = well fitted activation curve with a large enough effect in the signal ratio in the repeat runs, not every such curve was filed as active; the % refers to the signal ratio; also: % is scaled to controls: 0 for no effect and ±100 for the full control effect). The gist of the method: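 Phospho-H2AX Ser139 measured by HTRF (ex 320 nm; em 665 and 620 nm) after 24 hr antibody incubation. Compounds, 15 concentrations, 0.76% DMSO, were applied to CHO-K1 cells for 3hr at 37C before lysis.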
Assay [17] is described as follows: qHTS assay to identify small molecule agonists of the estrogen related receptor (ERR) signaling pathway from Tox21 library (AID 1224849; calls by dose curve; also: % is scaled to controls: 0 for no effect and ±100 for the full control effect; nearly all actives have a fitted effect of over 15% in size). To be noted: ERR reporter cell line, ONE-Glo luciferase, 18 h; at 92.4 µM (top of the series) unless noted. The gist of the method: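 Cells carrying the ERR reporter were plated and allowed to settle for 6 h, exposed to library compounds for 18 h at 37 C, then lysed with ONE-Glo and luminescence measured.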

The nature of assay [18]: qHTS assay to identify small molecule antagonists of the estrogen related receptor (ERR) signaling pathway from Tox21 library - cell viability counter screen (AID 1224834). Also: nearly all actives have a fitted effect of over 30% in size. Also: potency is read from the fitted curve at half-maximal effect. The gist of the method: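 ERR cells, 2,000/well; 6 h settle at 37 C/5% CO2; pin-tool compound transfer in DMSO; 17.5 h at 37 C; CellTiter-Fluor, 30 min; fluorescence intensity.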
The nature of assay [19]: qHTS assay to identify small molecule antagonists of the estrogen related receptor (ERR) signaling pathway from Tox21 library (AID 1224848). The gist of the method:
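Luciferase luminescence (ONE-Glo, 30 min room temperature) was the read-out. Cells of the NTP-supplied ERR line, 2,000 per well, were given 6 h at 37 C before compound addition in DMSO and 18 h exposure at 37 C.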

Assay [20] is described as follows: qHTS assay to identify small molecule antagonists of the estrogen related receptor signaling pathway with the pleiotropic PPARgamma coactivator (PGC) from Tox21 10K library (AID 1224841; call rule not given here; also: potency is read from the fitted curve at half-maximal effect). The gist of the method: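 Steps: plate 2,000 PGC/ERR cells per well; incubate 6 h at 37 C with 5% CO2; transfer compounds from DMSO stocks by pin tool; incubate 18 h at 37 C; add One-Glo; measure luminescence 30 min later.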

Each structure is given as a SMILES string. Unmarked numbers belong to inactive results. Results filed as inconclusive are left out. Calls of active or inactive are those of the source. Unless noted, calls follow the shape of the dose curve; as a rule, active = well fitted curve in the direction sought with a large enough effect in the repeat runs; inconclusive = weak or mixed curves; inactive = no such curve, though single readings can be large; an effect the other way counts as inactive or inconclusive.

As for `O=[N+]([O-])c1ccc(Nc2ccc(Nc3ccccc3)c(S(=O)(=O)O)c2)c([N+](=O)[O-])c1`, the Potency result in assay [1], in [2], in assay [3], in assay [4], in [5] and in assay [6] was “inactive” each time. The Potency result in assay [7], in [9], in assay [10], in assay [11], in [12] and in [13] was “inactive” throughout. For the same molecule, the molecule was called inactive in assay [8].

For `C/C=C\C/C=C/CCCCCCCCOC(C)=O`, the Potency result in [1], in assay [14], in assay [3], in assay [4], in assay [5] and in [15] was “inactive” each time. In addition, the Potency entry in assay [6], in [16], in assay [9], in [10], in assay [11] and in assay [12] was “inactive” in each case. Further, the Potency result in [13] is “inactive”. Also, the molecule was classed as inactive in assay [8]. In addition, the activity change, positive = activation in [17] was -15%.

With `CC[C@]1(O)C[C@H]2CN(CCc3c([nH]c4ccccc34)[C@@](C(=O)OC)(c3cc4c(cc3OC)N(C=O)[C@H]3[C@@](O)(C(=O)OC)[C@H](OC(C)=O)[C@]5(CC)C=CCN6CC[C@]43[C@@H]65)C2)C1`, the Potency result in assay [1], in [4], in [6], in assay [16], in assay [9] and in [10] was “inactive” in each case. In addition, the Potency result in assay [12] and in assay [13] was “inactive” in each case. Moreover, the Potency was 0.211 µM (active) in assay [3] and 0.0013 µM (active) in assay [11].

`CC1=Nc2ccc3ccccc3c2C1(C)C`: the Potency entry in assay [18], in [14], in assay [5], in assay [15], in assay [6] and in assay [7] was “inactive” throughout. Moreover, the Potency entry in assay [16], in assay [10], in assay [11], in assay [12] and in [13] was “inactive” throughout. In addition, in assay [8], the result was inactive. Further, the activity change, positive = activation in assay [17] was -35.4%.

For `O=C=Nc1cccc(C(F)(F)F)c1`, the Potency entry in assay [1], in assay [14], in assay [2], in assay [5], in assay [15] and in [6] was “inactive” each time. Further, the Potency entry in assay [16], in assay [10], in [12] and in assay [13] was “inactive” each time. Moreover, the call in assay [8] was inactive. The Potency in assay [19] was 60.7 µM (active). Also, the activity change, positive = activation in [17] is -56.5%.

For `CC(=O)[C@H]1[C@H](C#N)C[C@H]2[C@@H]3CC=C4C[C@@H](O)CC[C@]4(C)[C@H]3CC[C@@]21C`, the Potency result in assay [1], in assay [14], in assay [2], in assay [5], in assay [20] and in assay [15] was “inactive” in each case. Besides, the Potency result in [7], in assay [16], in assay [10], in [12] and in assay [13] was “inactive” each time. Moreover, the activity change, positive = activation in assay [17] was -13.1% [at 42.5 µM].

For `O=[N+]([O-])c1ccc(O/N=C/c2cc(Br)c(O)c(Br)c2)c([N+](=O)[O-])c1`, the Potency in [18] was 30.5 µM (active); in [2], 34.2 µM (active); in assay [5], 48.3 µM (active); in assay [11] it was 43.4 µM (active). The Potency entry in [3], in assay [6], in assay [7], in assay [10], in assay [12] and in [13] was “inactive” in each case. Moreover, the outcome in assay [8] was inactive.

Turning to `O=Cc1c2ccccc2c(Cl)c2ccccc12`, the Potency result in assay [1], in assay [14], in assay [2], in assay [15], in assay [7] and in assay [10] was “inactive” throughout. Also, in assay [12], the Potency result is “inactive”. Also, the results for the Potency in assay [20] and in [19] were 13.3 µM (active) and 9.45 µM (active), respectively. In assay [17], the activity change, positive = activation is -33.4% [at 42.5 µM].

The record behind these values is PubChem BioAssay (Tox21).
